The supplement of paper PMC6522484
± gives the standard deviation of the averaged measurements.

Legend:
DLD1 [1] = assay: cell viability (CellTiter-Glo) relative to plate median (fraction of plate median); higher = more viable cells; conditions: 5 µM; treatment time 24 h; reporter: 7TFP
Method in brief: (§1)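 Values are well luminescence normalised to the plate median, from either a firefly luciferase or a CellTiterGlo readout on parallel plates. The cells, colorectal cancer lines stably transduced with lentiviral 7TFP or TCF4/Wnt firefly luciferase reporters, were treated with library compounds at a final 5 µM for 24 h. The mean of two independent replicates is listed.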

HCT116 = assay: as above; conditions: 5 µM; treatment time 24 h; reporter: TCF4/Wnt
Method in brief: as §1

SW480 [2] = assay: as above; conditions: 5 µM; treatment time 24 h; reporter: 7TFP
Method in brief: as §1

DLD1 [3] = assay: TCF/Wnt firefly luciferase reporter signal relative to plate median (fraction of plate median); higher = higher Wnt reporter signal; conditions: 5 µM; treatment time 24 h; reporter: 7TFP
Method in brief: as §1

SW480 [4] = assay: as above; conditions: 5 µM; treatment time 24 h; reporter: 7TFP
Method in brief: as §1

| Structure (SMILES) | cell viability (DLD1 [1]) | cell viability (HCT116) | cell viability (SW480 [2]) | TCF/Wnt firefly luciferase reporter signal (DLD1 [3]) | TCF/Wnt firefly luciferase reporter signal (SW480 [4]) |
| --- | --- | --- | --- | --- | --- |
| C=C(C)[C@H]1C(=O)[C@H]2O[C@@]2(C)C(=O)[C@@H](O)[C@H](C(=C)C)CCC2=C[C@H]1OC2=O [bipinnapterolide A] | 1.17 ± 0.071 | 1.04 ± 0.092 | 1.01 ± 0.033 | 0.971 ± 0.042 | 0.913 ± 0.12 |
| CN(C)CCC(c1ccccc1)c1ccccn1 (stereo not given) | 0.973 ± 0.039 | 1 ± 0.18 | 0.963 ± 0.032 | 1.16 ± 0.035 | 1.055 ± 0.0071 |
| N=C(N)NCCN1CCCCCCC1 | 1.03 ± 0.035 | 1.04 ± 0.11 | 1.04 ± 0.05 | 0.983 ± 0.081 | 1.115 ± 0.0071 |
| O=C1C=C2CC3(O)COc4c(ccc(O)c4O)C3=C2C=C1O (stereo not given) | 0.988 ± 0.073 | 1.04 ± 0.065 | 1.06 ± 0.13 | 0.943 ± 0.081 | 1.05 |
| COc1cccc(OC)c1C(=O)N[C@@H]1C(=O)N2[C@@H]1SC(C)(C)[C@@H]2C(=O)O | 1.05 ± 0.071 | 1.17 ± 0.042 | 1.07 ± 0.035 | 1.14 ± 0.21 | 1.06 ± 0.16 |
| COc1ccc2c(c1)O[C@@H]1COc3cc(OC)c(OC)cc3[C@@H]1C2=O | 1.02 ± 0.067 | 0.841 ± 0.074 | 0.908 ± 0.037 | 0.979 ± 0.087 | 0.777 ± 0.046 |
| CC(C)C[C@@H]1NC(=O)[C@H](C)NC1=O [cyclo(alanylleucyl)] | 0.998 ± 0.046 | 1.02 ± 0.11 | 0.998 ± 0.045 | 0.994 ± 0.0028 | 0.987 ± 0.1 |
| CC(C)Oc1ccc2c(=O)c(-c3ccccc3)coc2c1 | 0.972 ± 0.013 | 1.05 ± 0.083 | 1.01 ± 0.021 | 1.24 ± 0.21 | 0.949 ± 0.34 |
| Cc1ccc(S(=O)(=O)NC(=O)NN2CC3CCCC3C2)cc1 (stereo not given) | 0.95 ± 0.063 | 0.999 ± 0.044 | 0.974 ± 0.052 | 1.07 ± 0.071 | 0.9645 ± 0.0035 |
| CC(=O)OC/C=C(\C)CC/C=C(\C)CC/C=C(\C)CC/C=C(\C)CC/C=C(\C)CC/C=C(\C)CC/C=C(\C)CC/C=C(\C)CCC=C(C)C | 1.04 ± 0.042 | 0.96 ± 0.085 | 1.06 ± 0.028 | 0.807 ± 0.072 | 1.02 ± 0.057 |
| COc1ccc2ccc(=O)oc2c1CC=C(C)C | 1.04 ± 0.13 | 1.01 ± 0.026 | 0.985 ± 0.036 | 1.01 ± 0.033 | 0.99 ± 0.071 |
| COc1ccc2c(=O)c(-c3cc4c(cc3OC)OCO4)coc2c1 | 0.995 ± 0.093 | 1.01 ± 0.053 | 1.04 ± 0.035 | 1.03 ± 0.042 | 1.14 ± 0.014 |
| Cc1cc(O)c(C=O)c2c1C(=O)Oc1c(C)c(O)c3c(c1O2)C(O)OC3=O (stereo not given) | 0.975 ± 0.092 | 1.11 | 0.988 ± 0.017 | 1.04 ± 0.068 | 1.02 ± 0.036 |
| CC[C@H](C)[C@@H]1NC(=O)[C@H](C)NC1=O [Cyclo(alanylisoleucyl)] | 1.05 ± 0.12 | 1.165 ± 0.0071 | 1.07 ± 0.014 | 1.05 ± 0.028 | 0.992 ± 0.15 |
| C[C@@H]1CC[C@H]2[C@](C)(CO)[C@@H](O)CC[C@]2(C)[C@@]12CC[C@@](CO)(CCO)O2 | 0.994 ± 0.052 | 1.02 ± 0.049 | 0.9945 ± 0.0078 | 1.01 ± 0.043 | 1.02 ± 0.014 |
